Screens deposited in PubChem by National Center for Advancing Translational Sciences (NCATS).
GBA mod: modulators of human glucocerebrosidase; P04062; purified enzyme, resorufin glucoside fluorescence (screen aimed at inhibitors), 20 min; Potency, µM; actives 1.1% (n = 48,000); in the data active = potency below about 15 µM; inconclusive = mostly about 16 µM to 33 µM;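 note: the screen sought inhibitors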
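Wild-type enzyme at 0.2 nM final in 50mM citric acid/KH2PO4, 10mM sodium taurocholate, 0.01% tween-20, pH 5.9, with resorufin beta-D-glucopyranoside at 30 uM final. Compounds titrated, 20 min at RT, red fluorescence read; AC50 from titration.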
PK Bst: alters activity of Bacillus stearothermophilus pyruvate kinase; actives 1.2% (n = 51,000); purified pyruvate kinase, luminescence ATP production; ribose 5-phosphate activator present at AC10; Potency, µM; in the data active = potency below about 11 µM; inconclusive = mostly about 12 µM to 25 µM;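 the screen sought inhibitors and activators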;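 note: scaled between full activation by ribose 5 phosphate and full inhibition by luteolin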
FLuc inh: firefly luciferase inhibition. purified firefly luciferase, luminescence, 8 min. Potency, µM (top dose mostly 57.1 µM), inactives show top-dose activity change, negative = inhibition, usual class: inhibitors. actives 2.2% (n = 72,000); active = well fitted inhibition curve with a large enough effect; inconclusive = small, poorly fitted or top-dose-only effect; note: % is set by controls: 0 for no effect and ±100 for the full control effect; nearly all actives have a fitted effect of over 40% in size
Target sequence (P08659 whole entry, looked up): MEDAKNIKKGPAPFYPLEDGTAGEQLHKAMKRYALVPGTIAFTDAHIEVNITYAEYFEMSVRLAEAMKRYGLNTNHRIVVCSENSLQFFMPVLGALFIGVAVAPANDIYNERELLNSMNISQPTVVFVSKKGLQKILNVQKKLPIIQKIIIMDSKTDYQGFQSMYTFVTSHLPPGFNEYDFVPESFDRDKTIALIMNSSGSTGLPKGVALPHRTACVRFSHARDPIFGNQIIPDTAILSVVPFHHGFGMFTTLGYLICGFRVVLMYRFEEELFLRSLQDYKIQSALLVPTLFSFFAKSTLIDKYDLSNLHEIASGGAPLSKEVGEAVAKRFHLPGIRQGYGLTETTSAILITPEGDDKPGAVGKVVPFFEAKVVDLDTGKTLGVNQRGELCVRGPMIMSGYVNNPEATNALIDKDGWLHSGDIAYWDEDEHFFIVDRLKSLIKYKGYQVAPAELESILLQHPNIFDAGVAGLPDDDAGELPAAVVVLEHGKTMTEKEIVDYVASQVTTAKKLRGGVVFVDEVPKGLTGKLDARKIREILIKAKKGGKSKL
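Titration-based qHTS; buffer 50 mM imidazole pH 7.2, 50 mM KCl, 7 mM MgCl2, 10 uM ATP, 0.01% Tween 20, 0.05% BSA; luciferase/luciferin detector mix added after compound; 8 min, ambient; luminescence.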
* hit, by the source's call; i = inactive; u = inconclusive; x = no result shown; [ ] = dose if it differs, or a comment. An excerpt weighted towards active compounds, which were near 3.4% of everything screened. Potency is the fitted concentration of half-maximal effect.

SMILES | GBA mod | PK Bst | FLuc inh
c1coc(-c2nn3c(-c4ccco4)nnc3s2)c1 | >76.9 | i | 0.8%
COc1cc(-c2[o+]c3cc(O)cc(O)c3cc2O)cc(O)c1O | x | x | 0.6%[11.4 µM]
O=C(O)c1cccc(COc2ccccc2Cl)c1 | >76.9 | 6.74* | 6.31µM*
CN1CCCC[C@@H]1CCN1CCCCC1 | x | x | -0.7%[11.4 µM]
COc1nc(-c2ccc(C)cc2)ccc1-c1noc(-c2ccco2)n1 | x | x | -5.0%
CCOC(=O)c1c(-c2cccs2)csc1NC(=O)c1ccco1 | >76.9 | >57 | -0.2%
COc1ccc([C@@H]2OC[C@]3(COC(C)=O)[C@H](C)C=C(C)[C@@H]2[C@H]3C)cc1 | x | x | 2.8%[11.4 µM]
CN(C)C[C@H]1CCC[C@@H](CN(C)C)C1=O | x | x | 1.6%[11.4 µM]
Cc1ccc(C(=O)Nc2nc3ccc(S(C)(=O)=O)cc3s2)s1 | >76.9 | i | 3.16µM*
CCOc1ccc2nc(N3CCCCCC3)sc2c1 | >76.9 | i | 12.6µM*
COc1cc2c(cc1NC(=O)COC(=O)Cn1cnc3ccccc31)oc1ccccc12 | >76.9 | x | 15.8µM*
Cc1cccc(N2CC(=O)N(c3cccc(C)c3)CC2=O)c1 | x | >25.6 | -0.6%[25.5 µM]
COc1ccc(C2CC(C(F)(F)F)n3nc(CO)c(Cl)c3N2)cc1OC (stereo not drawn) | 5.86* | >57 | 2.8%
Cc1ccc2nc(NC(=O)c3cccs3)sc2c1 | >76.9 | 4.21* | 2µM*
CCN1CCN(CCCNc2ncnc3nc[nH]c23)CC1 | x | x | -1.3%
COc1cccc(C(=O)Nc2ccc(-c3nnc(-c4ccco4)o3)cc2)c1 | x | >25.6 | -2.1%[25.5 µM]
COC(=O)C/C=C\[C@@H](C)[C@@H](/C=N\O[C@@H]1O[C@H](COC(C)=O)[C@@H](OC(C)=O)[C@H](OC(C)=O)[C@H]1OC(C)=O)NS(=O)(=O)c1ccc(C)cc1 | x | x | -0.2%[11.4 µM]
Nc1ncn([C@@H]2O[C@@H](CO)[C@@H](O)[C@H]2O)c(=O)n1 | x | x | 0.0%
C#CCCCO/N=C1/[C@H]2O[C@@H]2[C@@H](O)[C@H]2[C@H]1CCn1c(=O)n([C@@H](CC)c3ccccc3)c(=O)n12 | x | x | -0.9%[11.4 µM]
Cc1nnc(NCc2ccco2)c2ccccc12 | >76.9 | >57 | 0.2%
NC(=O)c1ccccc1NS(=O)(=O)Cc1ccc(Cl)cc1 | >76.9 | >57 | -1.8%
COCC(=O)N1CCC2(CC1)CCN(c1cccc(-c3ccccc3)c1)CC2 | x | x | -0.8%[11.4 µM]
CCSc1nnc(NC(=O)c2cc(C)oc2C)s1 | 10.9* | >57 | -5.5%
COc1cc(C(=O)Nc2cc(C)ccn2)cc(OC)c1OC | >76.9 | >57 | 0.0%
O=c1cc(-c2ccc(O)c(O)c2)oc2cc(O[C@@H]3O[C@@H](CO)[C@@H](O)[C@@H](O)[C@H]3O)cc(O)c12 | x | x | -2.3%[11.4 µM]
SMILES | GBA mod | PK Bst | FLuc inh
CSc1nc(N)c2ncn([C@@H]3O[C@@H](COP(=O)(O)OP(=O)(O)O)[C@@H](O)[C@H]3O)c2n1 | x | x | 0.6%
CCCNC(=O)c1cc(-c2ccc(O)cc2)on1 | x | x | -19.8%
COc1cccc(C(=O)Cn2c(=N)n(C)c3ccccc32)c1 | i | 2.48* | 1.26µM*
CCN(CC)C(=O)c1sc2nc(-c3ccc(OC)cc3)cn2c1C | >76.9 | i | 12.6µM*
COc1cccc(C(=O)Nc2cccc(NC(C)=O)c2)c1 | x | x | -8.2%
CC(C)(C)CNCCO | x | x | 3.6%[11.4 µM]
COc1ccc(-c2ccc(-c3noc(-c4ccccc4OC)n3)c(OC)n2)cc1 | 11.6* | >57 | -2.2%
CC(=O)O[C@H]1C(=O)[C@@]2(C)[C@H]([C@H](OC(=O)c3ccccc3)[C@]3(O)C[C@H](OC(=O)[C@H](O)[C@@H](NC(=O)c4ccccc4)c4ccccc4)C(C)=C1C3(C)C)[C@]1(OC(C)=O)CO[C@@H]1C[C@@H]2O | x | x | 15.8µM*
CC[C@]1(O)C[C@@H]2CN(CCc3c([nH]c4ccccc34)[C@](C(=O)OC)(c3cc4c(cc3OC)N(C)[C@H]3[C@](O)(C(=O)OC)[C@@H](C(=O)OC)[C@@]5(CC)C=CCN6CC[C@@]43[C@@H]65)C2)C1 | x | x | -3.7%
CC(C)(C)c1ccc(-c2conc2N)cc1 | >76.9 | u | 10µM*
O=C(Nc1cccnc1)c1coc(=O)c2ccccc12 | >76.9 | >57 | -0.6%
O=C(NCc1ccc2c(c1)OCO2)c1cccs1 | >76.9 | >57 | -0.2%
CC(C)(C)n1ncc2c(=O)n(CC(=O)c3ccc(Cl)cc3)cnc21 | >76.9 | x | 20µM*
N#Cc1cccc(NC(=O)N2CC[C@@]3(CCCN(C(=O)c4cccc(F)c4)C3)C2)c1 | x | x | -5.2%[11.4 µM]
COC(=O)c1c(-c2cccs2)csc1NC(=O)c1cccnc1 | >76.9 | 7.67* | -17.5%
C[C@@H](C(=O)O)c1ccc(N2Cc3ccccc3C2=O)cc1 | x | x | 5.01µM*
COc1ccc2[nH]cc(CCNc3ncnc4ccc(-c5c(C)noc5C)cc34)c2c1 | x | x | 1.2%[2.29 µM]
Cn1cc(-c2nc3cnc(Oc4cccc(Cl)c4)nc3n(C3CC3)c2=O)c2ccccc21 | x | x | 0.0%[11.4 µM]
Cc1ccc(Cl)cc1N1CCN(C(=O)CN2C(=O)c3cccc4cccc2c34)CC1 | >76.9 | 5.3* | 2.4%
COC(=O)CCn1nnc(-c2cccs2)n1 | >76.9 | >57 | 2.5%
CCOC(=O)N(C)c1ccc(C(O)(C(F)(F)F)C(F)(F)F)cc1 | u | >57 | 0.4%
COc1ccc(-c2cn3c(n2)CCC3)cc1 | x | x | 15.8µM*
CCOC(=O)CSc1nc(-c2ccc3c(c2)OCO3)ccc1C#N | x | 4.32* | 3.98µM*
CN(C)CCCN=C(N)N | x | x | 1.5%[11.4 µM]
CCCCOC(=O)Cn1c(=N)n(CCN2CCOCC2)c2ccccc21 | >76.9 | >57 | 1.5%
SMILES | GBA mod | PK Bst | FLuc inh
CCNc1ncc2nc(CCc3ccccc3)c(=O)n(CCC#N)c2n1 | x | x | 0.1%[11.4 µM]
Cc1cccc2cc(C(c3nnnn3CC3CCCO3)N3CCCC4(CCCCC4)C3)c(=O)[nH]c12 (stereo not drawn) | >76.9 | >57 | -6.3%
COc1ccc(C(=O)N2CCC3(CC2)CCN(c2ncccn2)CC3)cc1 | x | x | 0.1%[11.4 µM]
OCCN[C@@H]1c2cc(Cl)ccc2-c2c(Cl)cc(Cl)cc21 | x | x | 3.1%[11.4 µM]
Cc1ccc(SC(C)c2nc(-c3cccnc3)no2)cc1 (stereo not drawn) | >76.9 | >57 | 1.2%
CCc1nnc(NC(=O)CSc2nc3c(cc2C#N)CCC3)s1 | >76.9 | x | 3.16µM*
N#Cc1nc(Cc2cccc3ccccc23)oc1NCCN1CCCCC1 | x | 6.33* | 7.94µM*
CN1[C@@H]2CC[C@H]1CC(OC(=O)[C@@H](O)c1ccccc1)C2 (stereo partly drawn) | x | x | 3.5%[11.4 µM]
COc1ccccc1N1CCN(S(=O)(=O)c2c(C)ccc3nsnc23)CC1 | >76.9 | 2.87* | 0.9%
COc1ccc(NC(=O)c2ccc(S(=O)(=O)N(C)C)cc2)cc1OC | >76.9 | >57 | -3.1%
CCCCCCCCCCCCCCCCCCOC[C@@H](COP(=O)([O-])OCC[N+](C)(C)C)OC | x | x | -2.6%
O=C(CSc1nnc2ccccn12)c1ccc2c(c1)OCCO2 | x | x | 15.8µM*
COc1nc(-c2ccccc2)ccc1-c1noc(-c2ccccc2F)n1 | 3.75* | >57 | 1.7%
COc1ccc(-c2noc(-c3ccccc3Cl)n2)cc1OC | x | i | 15.8µM*
CN1CCCC2(CCN(C(=O)c3cccn3C)CC2)C1 | x | x | -0.8%[11.4 µM]
O=C(Nc1ccc(N2CCOCC2)cc1)C1CC1 | >76.9 | >57 | -3.5%
Cc1nnc(NC(=O)c2sc3ccccc3c2Cl)s1 | 14.7* | 2.09* | 2µM*
COc1ccc2nc(NCCO)[nH]c2c1 | u | >57 | -0.9%
Cc1cc(C(=O)COC(=O)C2COc3ccccc3O2)c(C)n1CC1CCCO1 (stereo not drawn) | >76.9 | i | 15.8µM*
COc1ccc(CSc2nc(C)cc(=O)[nH]2)cc1 | x | x | -3.6%
CC(C)=CCC/C(C)=C/CO/N=C1/C[C@@H](O)[C@@H](O)[C@@H]2[C@@H]3C(=O)N(C(C)(C)C)C(=O)[C@H]3CC[C@@H]12 | x | x | 2.0%[11.4 µM]
